Laboratory results as given in PubChem BioAssay AID687031 (Broad Institute, 2013).
The campaign covered roughly 1,400 compounds. About 50 (4%) were called active.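 Rule for the calls: active = fitted curve reaches 30% CPE protection at or below the top valid dose, with every test run called active; inconclusive = test runs disagree, some active and some not; inactive = every test run inactive, including effects in the wrong direction.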 The list is a sample of the results. Entries with a potency or affinity are not part of this list.

Assay: antiviral rescue of DENV2-infected BHK-21 cells – cell-based, ATP luminescence, cherry-pick, dose response (AID 687031)
Details: BHK-21 DENV2 CPE protection, 5 d; series mostly up to 19.5 µM

outcome, inactive:
Cc1cnc(CNC(=O)C2CCC(=O)N(Cc3ccc(Cl)cc3)C2)[nH]1 (stereo unspecified), ClC(CCN1CCN(Cc2ccccc2)CC1)c1ccccc1 (stereo unspecified), Cc1cccc(N(CC(=O)NC(C)(C)C)C(=O)CNC(=O)c2cccs2)c1C, CS(=O)(=O)N1CCc2cc(C(=O)N3CCN(c4ccccc4)CC3)ccc21, CC1CCN(C(=O)COC(=O)c2cc3ccccc3oc2=O)CC1, CCOC(=O)N1CCC(NCCNC(=O)c2ccc(F)c(F)c2)CC1, Cc1noc(C)c1NC(=O)N(C)C[C@@H]1Oc2c(NS(=O)(=O)c3ccccc3)cccc2C(=O)N([C@@H](C)CO)C[C@@H]1C, CCNC(=O)C1(C)CCN(Cc2noc(-c3c(C)noc3C)n2)C1 (stereo unspecified), O=C(NC1CCCCC1)N[C@H]1C=C[C@@H](CC(=O)N2CCOCC2)O[C@@H]1CO, O=C(C[C@H]1C=C[C@H](NS(=O)(=O)c2ccccc2)[C@H](CO)O1)N1CCC(Cc2ccccc2)CC1, CCN(c1ccccc1)S(=O)(=O)c1ccc(OC)c(NC(=O)C2CCC2)c1, Cc1cccc(OCC(=O)NNC(=O)C2CCCCC2C(=O)O)c1 (stereo unspecified), CN1CCN(CCOc2ccc(-c3ccccc3)cc2)CC1, c1ccc(-c2ccc(OCCN3CCOCC3)cc2)cc1, Cc1cc(=O)oc2cc(OCCSCCN3CCCC3)ccc12, O=C(NCc1cc(C(F)(F)F)cc(C(F)(F)F)c1)C1CC(c2cccc(F)c2)=NO1 (stereo unspecified), O=C(C[C@@H]1CC[C@H]2[C@@H](COC[C@@H](O)CN2C(=O)c2ccncc2)O1)NCc1ccc(-c2ccccc2)cc1, CCCC[C@@H]1CNC(=O)C(=O)N1CCCCC1CCCCC1, CCC(=O)Nc1ccc2c(c1)C(=O)N(C)[C@@H]1CC[C@H](CC(=O)N[C@@H](C)c3ccccc3)O[C@@H]1CO2, O=C(NCc1ccccc1F)[C@H]1N[C@H]2c3ccc(-c4ccccc4F)c(=O)n3C[C@H]2[C@@H]1CO, O=C(NCCN1CCCC1)[C@H]1N[C@H]2c3ccc(-c4ccccc4)c(=O)n3C[C@H]2[C@@H]1CO, O=C(c1cc(-c2ccccc2)n[nH]1)N1CCN(S(=O)(=O)c2ccccc2)CC1, COCCn1nnnc1C(c1cc2cc(C)ccc2[nH]c1=O)N1CCN(C2CCCCC2)CC1 (stereo unspecified), CCN(CC(=O)Nc1cc(Cl)ccc1-n1cncn1)Cc1nc2ccccc2c(=O)[nH]1, CCN(CC(=O)Nc1c(F)cccc1F)C(=O)c1cccc(S(=O)(=O)NCc2ccccc2)c1, C[C@@H]1CN([C@H](C)CO)C(=O)Cc2cc(NC(=O)Cn3cnnn3)ccc2O[C@@H]1CN(C)Cc1ccc(C(=O)Nc2ccccc2N)cc1, Cc1cnc(CN(C)C(=O)CC2C(=O)NCCN2Cc2cccc(F)c2F)[nH]1 (stereo unspecified), CCCN1CCC(NC(=O)CC2C(=O)NCCN2Cc2cccc(OC)c2)CC1 (stereo unspecified), COc1ccc(C(CCN2CCOCC2)c2c(OC)cc(OC)c3c(C)cc(=O)oc23)cc1 (stereo unspecified), CN1C[C@@H]2[C@@H]3C(=O)N(Cc4ccccc4)C(=O)[C@@H]3[C@](C)(C1=O)N2C(=O)c1ccc(C(C)(C)C)cc1, O=C(c1ccccc1Cc1ccccc1)N1CCN(S(=O)(=O)c2ccccc2)CC1, Cc1ccc(S(=O)(=O)N2CCN(C(=O)COC(=O)Cc3ccc(Cl)cc3)CC2)c(C)c1, O=C1[C@@H](Oc2ccccc2)[C@@H](c2ccncc2)N1c1ccncc1, Cc1ccc2ccc(C(Nc3ccccc3)c3ccccc3)c(O)c2n1 (stereo unspecified), Cc1ccc(CNC(=O)C2CCC(=O)N(CCc3ccccn3)C2)s1 (stereo unspecified), Cc1cccc(N2CCN(C(C(=O)NCc3ccccc3)c3ccc(F)cc3)CC2)c1C (stereo unspecified), CC1(C)CC(=O)N(CC(=O)O)c2ccccc2S1(=O)=O, CCNC(=O)C[C@H]1CC[C@@H]2[C@H](COC[C@H](O)CN2Cc2ccc(Cl)c(Cl)c2)O1, Cc1noc(C)c1S(=O)(=O)Nc1ccc2c(c1)C(=O)N([C@@H](C)CO)C[C@@H](C)[C@@H](CN(C)C(=O)Nc1ccccc1)OCCCC[C@@H](C)O2, Cc1noc(C)c1S(=O)(=O)Nc1ccc2c(c1)C(=O)N([C@H](C)CO)C[C@H](C)[C@H](CN(C)C(=O)Nc1ccccc1)OCCCC[C@@H](C)O2, CNc1cc(-c2ccc(O)cc2C)ncn1, O=C(C1CCOCC1)N1CC[C@@H]2[C@H]1c1cc(-c3cccc(F)c3)ccc1N[C@@H]2CO, O=C(C1CC1)N1CC[C@@H]2[C@H]1c1cc(-c3ccc(F)cc3)ccc1N[C@@H]2CO, Cc1ccc(S(=O)(=O)c2nnn3c2nc(N2CCOCC2)c2ccccc23)cc1C, CCCN(CC(=O)Nc1ccccc1C)C(=O)C1CCN(S(=O)(=O)c2ccc(C)c(C)c2)CC1, CCC(C)(C)C1CCc2[nH]nc(C(=O)NCc3ccccn3)c2C1 (stereo unspecified), O=C(NCc1ccccn1)C(=O)NCC1OCCN1S(=O)(=O)c1ccc(Br)cc1 (stereo unspecified), COc1ccc(CN(C)C[C@H]2OCCCC[C@@H](C)Oc3ccc(NC(=O)NC(C)C)cc3C(=O)N([C@H](C)CO)C[C@H]2C)cc1, CN1c2ccc(-c3cccc(F)c3)cc2[C@H]2[C@H](CCN2C(=O)Cc2cccnc2)[C@H]1CO, CC(C)NC(=O)N1C[C@H]2[C@@H](c3ccccc31)[C@@H](CO)N2C(=O)c1ccccn1, O=C(C1CCOCC1)N1C[C@@H]2[C@H](c3ccccc31)[C@H](CO)N2C(=O)c1ccccc1, COc1ccc2ccccc2c1/C=N/NC(=O)c1ccccc1F, Cc1ccccc1S(=O)(=O)N1CC[C@H]2[C@@H](CO)N(C)c3ccc(Br)cc3[C@H]21, CCOc1ccc2[nH]c3ncccc3c(=O)c2c1, CC1(C(=O)NCc2cccs2)Cc2c(-c3cccc(C(F)(F)F)c3)ccnc2O1 (stereo unspecified), CCc1nnc(NC(=O)c2ccc(F)c(S(=O)(=O)N3CCCCC3)c2)s1, CN(C)CC(=O)Nc1ccc2c(c1)[C@H]1C[C@H](CC(=O)NC3CCCCC3)O[C@@H](CO)[C@H]1O2, O=C(C[C@H]1C[C@@H]2c3cc(NC(=O)CC4CC4)ccc3O[C@@H]2[C@H](CO)O1)NCc1ccccc1, Cc1ccc(NCC(=O)N/N=C/c2cccc(Br)c2)cc1, CCCCCC(=O)N1C[C@@H](n2cc(C3CC3)nn2)[C@H](O)C[C@@H]1c1ccccc1, Cc1ccccc1CN1C(=O)CN(S(C)(=O)=O)CC1(C)C(=O)NCc1ccccc1 (stereo unspecified), COCCNC(=O)C1CCC(CNS(=O)(=O)c2ccc(F)cc2)CC1 (stereo unspecified), CC(=O)Nc1cccc(C(=O)OC(C)C(=O)NC(=O)NC2CCCCC2)c1 (stereo unspecified), CCOC(=O)C1=C(C)NC(=O)NC1c1ccc(N(C)C)cc1 (stereo unspecified), N#C[C@@H]1[C@H](c2ccc(-c3ccccc3F)cc2)[C@H](CO)N1C(=O)C1CC1, Cc1ccc(S(=O)(=O)N2CCOCC2)cc1NC(=O)CN(C)CC(=O)Nc1cccc(F)c1, CCN(CC(=O)Nc1c(F)cccc1F)C(=O)C1CCN(S(=O)(=O)c2ccc(F)cc2)CC1, COc1ccc(-c2cc(C(=O)NCCCN3CCCC3=O)c3ccccc3n2)cc1, CSc1cccc(NC(=O)CC2Oc3ccccc3NC2=O)c1 (stereo unspecified), CCOc1ccc(N(CC(=O)NC2CCCC(C)C2C)S(=O)(=O)c2c(C)noc2C)cc1 (stereo unspecified), Cn1c(=O)c2[nH]c(CCCCc3nc4ccccc4[nH]3)nc2n(C)c1=O, Nc1ccc(CC(N)c2csc(Nc3cc(Oc4ccccc4)ncn3)n2)cc1 (stereo unspecified), COc1ccc(CC(N)c2csc(NC(=O)c3ccc(OC)cc3)n2)cc1 (stereo unspecified), CC(C)SCc1cc(N2CCCC2)nc(-c2ccccc2)n1, COc1ccccc1-c1noc2c1C(=O)N(Cc1cn(Cc3ccccc3)nn1)CC2, COc1ccc2ccccc2c1-c1sc(Nc2ccccc2)n[n+]1-c1ccc(F)cc1, CNC[C@@H]1OCCCC[C@H](C)Oc2ccc(NS(=O)(=O)c3c(C)noc3C)cc2C(=O)N([C@@H](C)CO)C[C@@H]1C, CC1CCCCC12NC(=O)N(CC(=O)NCc1cccs1)C2=O (stereo unspecified), O=C(NCc1cccs1)c1cccc(Nc2nc3ccc(Br)cc3[nH]2)c1, CN(Cc1ccccc1)CC1CCCN(CCc2ccccc2F)C1 (stereo unspecified), CC(C)Cc1ccc(C(C)C(N)=NCCc2ccccc2)cc1 (stereo unspecified), CCN(C)C1CN(Cc2cn(Cc3ccc(F)cc3)nn2)S(=O)(=O)C1 (stereo unspecified), CCOc1ccc(Oc2nc(NCC(C)C)nc(OC)n2)nn1, O=C(NC(C(=O)N1CCCC1C(=O)NC1CCCC1)c1ccccc1)c1cccs1 (stereo unspecified), NS(=O)(=O)c1ccc(CCNC(=O)C2CCCN2C(=O)c2cccs2)cc1 (stereo unspecified), CCC(=O)N1CC2(C1)CN(C(=O)Nc1ccc(F)cc1)[C@H](CO)c1c2c2ccc(OC)cc2n1C, Cc1ccc(-c2nc(N3CCN(C)CC3)c3ccccc3n2)cc1, COc1ccc(/C=N/NC(=O)c2nc(-c3ccccc3)n(-c3ccccc3)n2)cc1OC, CCNC(=O)C[C@H]1CC[C@H]2[C@@H](COC[C@H](O)CN2C(=O)c2cccnc2)O1, CCCNC(=O)C[C@H]1CC[C@@H]2[C@H](COC[C@H](O)CN2C(=O)CC)O1, Cc1ccc(SCCN2CCC(NC(=O)OCc3ccccc3)CCC2=O)cc1 (stereo unspecified)
